Values joined by “and” are separate entries in the source; they are usually repeats but may differ in a detail not shown here. Equal entries are not always repeated. Results filed as inconclusive are left out. Unmarked numbers belong to inactive results. Active and inactive are the calls of the source. Calls come from the whole dose curve; as a rule, active = well fitted cell-killing curve with a large enough effect; inconclusive = small, poorly fitted or top-dose-only effect; inactive = flat fitted curve, though single readings scatter.
% is set by controls: 0 for no effect and ±100 for the full control effect; potency is the fitted concentration of half-maximal effect.

A short description of this assay: Cellular viability qHTS for adrenocortical cancer (ACC) cell line SW-13 (AID 1963989).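 For activity (max response): cells grown in serum-free medium with ITS supplement.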 Note: nearly all actives have a fitted effect of over 65% in size. Particulars: SW-13 ACC cells viability, CellTiter-Glo, 48 h; activity (max response): active compounds read low. The gist of the method: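 Here, serum-free SW-13 cultures were dosed up to 46 uM. Following 48 h, ATP-dependent luminescence (CellTiter-Glo) reported viable cells, and logistic modeling produced IC50 values.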
For orientation: In qHTS, concentration-response curves come from the screen itself.
Consider `CCCCc1nc(Cl)c(CO)n1Cc1ccc(-c2ccccc2-c2nn[nH]n2)cc1`, for which the activity (max response) was 12.4%.
With `COc1ccc([C@@H](O)[C@@H](C)Oc2ccc([C@H]3O[C@H](c4ccc(O[C@H](C)[C@H](O)c5ccc(OC)c(OC)c5)c(OC)c4)[C@H](C)[C@H]3C)cc2OC)cc1OC`, the Potency was 0.316 µM (active).
In the case of `CC(=O)Oc1ccc(C(=C2CCCCC2)c2ccc(OC(C)=O)cc2)cc1`, the activity (max response) was -5.44%.
The same measure, in the same setting: to `CC(=O)Nc1ccc(S(=O)(=O)Nc2ccc([N+](=O)[O-])cc2)cc1` belongs 3.97%.
Still for that read-out and setting: as for `COc1ccc(CCN(C)CCCC(C#N)(c2ccc(OC)c(OC)c2)C(C)C)cc1OC` (configuration not stated), the figure is -2.85% and -16.8%; as for `C[C@]12CC[C@H](O)CC1=CC[C@@H]1[C@@H]2CC[C@]2(C)C(c3cccnc3)=CC[C@@H]12`, 2.71%; as for `COc1cccc(-c2c(C)n(Cc3c(F)cccc3C(F)(F)F)c(=O)n(C[C@H](NCCCC(=O)O)c3ccccc3)c2=O)c1F`, 3.23% and 7.63%.
Regarding `O=C(O)CCNc1cc(N2CCc3ccccc3CC2)nc(-c2cccnc2)n1`, the activity (max response) is -9.23%.
Same read-out and setting: to `COc1cc(-c2cn(C)c(=O)c3cnccc23)c(OC)cc1CN(C)C` belongs 19.4%; to `CCCN1C[C@H](CSC)C[C@@H]2c3cccc4[nH]cc(c34)C[C@H]21`, -4.04%.
On the same count and under the same terms, as for `O=C(O)Cc1ccc(CCNS(=O)(=O)c2ccc(Cl)cc2)cc1`, the figure is -0.672%; as for `N[C@H](C(=O)O)c1ccc(O)cc1`, 5.01%.
In the case of `CCc1c(-c2ccccc2C)nc2c(C#N)c[nH]n2c1=O`, the activity (max response) was 6.89% and 1.74%.
Still for that read-out and setting: to `Cc1nc2ccccn2c(=O)c1CCN1CCC(C(=O)c2ccc(F)cc2)CC1` belongs -20%; to `CC(C)N(CCCNC(=O)Nc1ccc(C(C)(C)C)cc1)C[C@H]1O[C@@H](n2ccc3c(N)ncnc32)[C@H](O)[C@@H]1O`, -3.92%; to `OCCOCCN1CCN(C2=Nc3ccccc3Sc3ccccc32)CC1`, -9.48%.
The same measure, in the same setting: as for `OC(C#CCN1CCCC1)(c1ccccc1)c1ccccc1`, the figure is -0.545%.
Turning to `Nc1nc(Nc2ccc3c(c2)CC[C@@H](N2CCCC2)CC3)nn1-c1cc2c(nn1)-c1ccccc1CCC2`, the Potency is 14.1 µM (active).
In the case of `Cc1ncc([N+](=O)[O-])n1CC(O)CCl` (configuration not stated), the activity (max response) was -4.94%.
On the same count and under the same terms, as for `O=C(CCNC(=O)c1ccc(OC(F)(F)F)cc1)N[C@@H]1CCCc2ccccc21`, the figure is -26.4%; as for `Cc1cc(O)cc(C)c1Cl`, 6.52%.
Same read-out and setting: to `O=C([C@@H](Cc1cccc(C(F)(F)F)c1)NS(=O)(=O)c1cc(F)c2c(c1)CCNC2)N1CCCC1` belongs -8.82%; to `Cc1ccc(NS(=O)(=O)c2ccc3c(c2)C2C=CCC2C(c2ccc(C(=O)O)cc2)N3)cc1C` (configuration not stated), -1.16%.
In the case of `CC(C)[N+](C)(CCOC(=O)C1c2ccccc2Oc2ccccc21)C(C)C`, the activity (max response) is -9.17%.
On the same count and under the same terms, to `COc1ccc(Cl)cc1-c1cc(=O)[nH]c(=S)n1CC(N)=O` belongs -3.52%.
`NS(=O)(=O)c1cc(C(=O)NN2C[C@H]3[C@H]4CCC(C4)[C@H]3C2)ccc1Cl`: the activity (max response) is -7.57%.
As to `CS(=O)(=O)c1ccc(-c2cnc(NCc3ccco3)n3cnnc23)cc1`, the activity (max response) is -12%.
The same measure, in the same setting: as for `COCCOC(=O)C1=C(C)NC(C)=C(C(=O)OC(C)C)C1c1cccc([N+](=O)[O-])c1` (configuration not stated), the figure is 7.46%.
On to `Cc1cc(Nc2cc(N3CCN(C)CC3)nc(/C=C/c3ccccc3)n2)n[nH]1`, for which the Potency was 25.1 µM (active).
With `CCOC(=O)C(C#N)=C(c1ccccc1)c1ccccc1`, the activity (max response) is -5.89%.
As to `CC(Oc1c(Cl)cccc1Cl)C1=NCCN1` (configuration not stated), the activity (max response) is 12.6%.
Same read-out and setting: as for `O=C(CCCc1ccc2cccnc2n1)NCc1cc(-c2ccc(F)c(C(F)(F)F)c2)no1`, the figure is 1.37%.
Turning to `O=c1cc(N2CCOCC2)oc2c(-c3ccc4c(c3)OCCO4)csc12`, the Potency was 11.2 µM (active).
Still for that read-out and setting: to `O=C1NC(=O)/C(=C/c2ccc(-c3ccc(F)cc3O)o2)S1` belongs 28.2 µM (active).
`CCS(=O)(=O)N1CCC(C(C)n2c(C)c(C(=O)NCc3c(OC)cc(C)[nH]c3=O)c3ccccc32)CC1` (configuration not stated): the activity (max response) was -8.74%.
Same read-out and setting: as for `N[C@H](Cc1c[nH]c2ccccc12)C(=O)O`, the figure is 5.49%; as for `O=[N+]([O-])c1nccn1CO[C@@H](CO)[C@H](O)CO`, -4.12%.

The values are drawn from PubChem BioAssay (NCATS).
